# Test results from PubChem BioAssay (NCI).
# About 83,000 compounds went through this panel and 20% of them were active in at least one assay; those are over-represented in the sample as a whole.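 Plates (96-well) were seeded with cells, treated with compound at one concentration, and incubated for 48 hours before percent growth was determined.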 Values without a mark were called inactive. Activity calls are given as the source filed them. The calls were made as follows: active = growth percent below 10; inactive = the rest.
# Experiments:
# Test in all cases: NCI-60 one-dose screen, 48 h (100 = growth as untreated, 0 = no growth, -100 = all killed)
# Settings in all cases: 10 µM unless noted
# DU-145 prostate = system: DU-145 prostate
# K-562 leukemia = system: K-562 leukemia
# MALME-3M melanoma = system: MALME-3M melanoma
# MDA-MB-231 breast = system: MDA-MB-231 breast
# RXF 393 renal = system: RXF 393 renal
# SF-268 CNS = system: SF-268 CNS
# SF-295 CNS = system: SF-295 CNS
# SF-539 CNS = system: SF-539 CNS
# UACC-257 melanoma = system: UACC-257 melanoma
# M14 melanoma = system: M14 melanoma
# HCT-15 colon = system: HCT-15 colon
# HT29 colon = system: HT29 colon
# SNB-75 CNS = system: SNB-75 CNS
# SNB-19 CNS = system: SNB-19 CNS
# U251 CNS = system: U251 CNS
# PC-3 prostate = system: PC-3 prostate
# SK-MEL-5 melanoma = system: SK-MEL-5 melanoma
# UACC-62 melanoma = system: UACC-62 melanoma
# LOX IMVI melanoma = system: LOX IMVI melanoma
# SK-MEL-28 melanoma = system: SK-MEL-28 melanoma
SMILES,growth (DU-145 prostate),growth (K-562 leukemia),growth (MALME-3M melanoma),growth (MDA-MB-231 breast),growth (RXF 393 renal),growth (SF-268 CNS),growth (SF-295 CNS),growth (SF-539 CNS),growth (UACC-257 melanoma),growth (M14 melanoma),growth (HCT-15 colon),growth (HT29 colon),growth (SNB-75 CNS),growth (SNB-19 CNS),growth (U251 CNS),growth (PC-3 prostate),growth (SK-MEL-5 melanoma),growth (UACC-62 melanoma),growth (LOX IMVI melanoma),growth (SK-MEL-28 melanoma)
COc1ccc(C2CC(c3ccc(Nc4nc(Nc5ccc(F)cc5)nc(Nc5ccc(F)cc5)n4)cc3)=NN2C(C)=O)cc1 (stereo not given),115%,83.1%,78.1%,122%,94.4%,103%,81.2%,92.1%,111%,100%,94.4%,100%,101%,85.2%,84.5%,68.8%,71.6%,103%,103%,110%
O=C(O)CCCn1c(SCc2c(Cl)cccc2Cl)nc2ccsc2c1=O,3.54% (active),9.27% (active),47.7%,42%,-27.9% (active),39.5%,14.6%,-20.1% (active),68.4%,-11.1% (active),30.7%,4.21% (active),-13.8% (active),31%,18.1%,14.5%,16.8%,28.3%,28%,57.6%
COc1cccc(/C=C/C(=O)c2cc3c(N)c(C(=O)Nc4ccccc4C)sc3nc2C)c1,8.15% (active),12.9%,78.6%,52.8%,-10.2% (active),28.9%,74%,50.9%,83.2%,47.5%,8.29% (active),-5.29% (active),12.8%,11.4%,7.49% (active),45.3%,52.4%,33.6%,-65.9% (active),70.9%
COc1ccc(-c2ccc(=O)oc2C#Cc2cc(OC)c(OC)c(OC)c2)cc1O,-4.48% (active),0.484% (active),48%,30.4%,-13.2% (active),20.5%,-20.6% (active),-28.7% (active),35.7%,-44.5% (active),22.5%,-9.43% (active),-13.4% (active),10.7%,13.6%,23.3%,-13.6% (active),14.8%,23.5%,38.9%
Fc1ccc2c(c1)c(-c1nc(-c3c[nH]c4ncccc34)cs1)cn2CCCN1CCOCC1,79.8%,1.71% (active),59.2%,36%,39.5%,50.8%,27.5%,67.3%,83%,34.7%,24.5%,12.9%,41.2%,62.7%,30.4%,31.9%,43.7%,69.5%,33.1%,75.4%
Cn1cc(/C=C2/C(=O)Nc3ccccc32)c2ccccc21,99.1%,96.7%,94.5%,109%,96.7%,84.5%,108%,80%,95.9%,92.3%,72.9%,95.4%,99.3%,102%,78.3%,90.2%,79.2%,107%,92.1%,101%
O=C(/C=C/c1ccc(Br)cc1)c1ccc(-n2cc(CN3CCN(c4cc5c(cc4F)c(=O)c(C(=O)O)cn5C4CC4)CC3)nn2)cc1,78.9%,51.5%,102%,80.1%,88.4%,72.6%,87.6%,83%,95.8%,87%,95%,91.7%,93.6%,86.9%,71.2%,82%,91.1%,83%,50.4%,107%
COc1cc(C#Cc2ccc(=O)oc2C#Cc2ccccc2)cc(OC)c1OC,65.7%,4.76% (active),75.9%,89%,78.7%,43.5%,96.9%,110%,108%,72.6%,61.4%,43.4%,77.1%,92.9%,83.8%,86.2%,56.7%,80.3%,-61% (active),23.1%
CC(C)[C@@]12C[C@@H](OC(=O)COC(=O)c3ccccc3)[C@@](C)(O1)[C@@H]1CC[C@@H](C)[C@H]1[C@@H]2OC(=O)/C=C/c1ccccc1,101%,75.4%,106%,86.3%,-2.22% (active),63.4%,94.5%,95.4%,95.3%,104%,92.5%,89.9%,72.6%,84.5%,84%,74.2%,90.7%,83.2%,89.1%,107%
O=C(/C=C/C12c3ccccc3C(c3ccccc31)C1C(=O)NC(=O)C12)c1ccccn1 (stereo not given),15.3%,8.81% (active),19.1%,16.4%,-46.3% (active),24.1%,16%,-7.59% (active),33.8%,-15.4% (active),-1.54% (active),0.981% (active),26.5%,1.14% (active),-28.9% (active),16.3%,3.65% (active),-48.4% (active),-60.5% (active),-33.2% (active)
Cc1c2ccccc2nc2c1ccc1cccnc12,95.6%,44.1%,88.3%,103%,108%,99.8%,89.3%,100%,72.3%,84.9%,81.4%,70.9%,71.1%,88.8%,84.7%,65.1%,53%,94.6%,105%,113%
O=C1/C(=C/c2ccc(Br)cc2)COc2ccc(O)c(O)c21,6.06% (active),5.3% (active),-17.2% (active),-4.69% (active),-49.2% (active),-36.7% (active),57.6%,-94.2% (active),9.86% (active),9.59% (active),0.349% (active),2.83% (active),20.4%,6.19% (active),-72.4% (active),-26.3% (active),29.8%,-14.2% (active),-91% (active),22%
COc1ccc2nc3ccccc3c(NCc3ccccc3)c2c1,22.5%,5.75% (active),22.5%,27.8%,5.86% (active),44.2%,19.7%,11.8%,27.1%,26%,13.1%,8.49% (active),45.5%,24.2%,22.9%,28.6%,18.8%,45.9%,-31.1% (active),49.7%
N=C(N)c1ccc(-c2ccc(-c3ccc(F)cc3)s2)s1,-86.3% (active),-61.4% (active),76.9%,-54.4% (active),-69.1% (active),-19.5% (active),-76.4% (active),-29% (active),-50.2% (active),-45.5% (active),-74.2% (active),-76.1% (active),81%,-57.5% (active),-89.7% (active),-24.2% (active),77.6%,-67.9% (active),-67.2% (active),83.5%
CCn1cc(C2=C(c3cn(C)c4ncccc34)C(=O)NC2=O)c2cccnc21,80.1%,100%,73.8%,61.2%,76.9%,75.6%,61.4%,72%,102%,81.8%,67.6%,72.4%,-10.8% (active),87.7%,76.7%,66%,86.3%,70%,66.5%,90.7%
